# About 13,000 (27%) of roughly 48,000 compounds showed an effect of 50% or more. The list shows a part of the results.
# System: Wolbachia pipientis
# Assay: Anti-Wolbachia Cell-Based Screen
# Format: functional
# Parameters: scale not given: in the data most compounds retested in dose-response had high values
# Conditions: 5 µM
row,SMILES,Percent Effect
1,Cc1oncc1C(=O)N1CC[C@H]2CO[C@H](CN3CCCC3)[C@H]2C1,2.112%
2,CCNC(=O)CN(CC)S(=O)(=O)c1c(Br)cc2[nH]c(=O)oc2c1Cl,-2.285%
3,O=C(CN1CCCCC1Cn1cncn1)NC1CCN(C2CC2)CC1 (stereo not drawn),-6.056%
4,CC(=O)N[C@@H](CC(C)C)C(=O)N1CCC(n2cc(CC(C)C)nn2)CC1,-6.729%
5,Cc1nc(C)n(CCCNc2ncnc3onc(C)c23)n1,1.931%
6,Cc1c(Br)cccc1C(=O)NC(C)CN1CCCC1=O (stereo not drawn),-7.738%
7,Cc1cc(C(F)(F)F)nn1CCNC(=O)C(C)n1ccnc1C(C)C (stereo not drawn),0.9025%
8,Cc1noc(C)c1C(=O)N1CCSc2ccc(Cl)cc21,93.15%
9,Cc1ccnn1CCC(=O)N1CCN(C2CCc3ccccc3C2)CC1 (stereo not drawn),-3.022%
10,CC(C)(C)c1ncc(C(=O)NC(C(N)=O)c2ccccc2)s1 (stereo not drawn),80.78%
11,CCOc1ccccc1CC(=O)N1C[C@@H](C(=O)O)[C@H](C2CC2)C1,111.1%
12,Cc1ccc(C)c(NC(=O)Cc2c(C)nc3c(c2C)c(=O)[nH]n3C)c1,0.2479%
13,Cc1cc(N2CCN(C(=O)CCc3scnc3C)CC2)nc(N)n1,8.877%
14,O=C(Nc1ccc2c(c1)OCO2)N1CCN(CCn2ccnc2)CC1,-13.91%
15,O=S1(=O)COCCN1CCOc1ccc(F)cc1,-2.392%
16,O=C(O)C(F)(F)F.O=C(c1cccs1)N1CC[C@@H]2CN(C3CCOCC3)CCO[C@@H]2C1,103%
17,COc1cc(OC)nc(N2CCC3(CC2)OCCCC3O)n1 (stereo not drawn),-8.22%
18,Cc1ccc([C@@H]2CN(C(=O)c3cc(C)no3)C[C@H]2NC(=O)C2CC2)cc1,-6.322%
19,CNc1ncc(C(=O)N2CCCC(Cc3ccccc3OC)C2)s1 (stereo not drawn),-5.807%
20,Cn1c2ccc(F)cc2c2ncn(CCN3CCOCC3)c(=O)c21,129.5%
21,N#Cc1ccccc1CN1CCC(CN2CCOCC2)C1 (stereo not drawn),95.83%
22,Cc1nnc(CN(C)Cc2nc3c(s2)CCCC3)o1,-39.73%
23,CC(C)CN(C(=O)Nc1cccc(C(=O)N(C)C)c1)C1CC1,4.006%

row,SMILES,Percent Effect
1,COc1ccc(CCNC(=O)C2CCCOC2)c(Cl)c1 (stereo not drawn),0.5663%
2,O=C(c1cocn1)N1C[C@@H]2COC[C@]2(COc2cccnc2)C1,92.15%
3,CCN(CC)C(=O)CN(C)C(=O)c1cccn1CCc1ccccc1,1.592%
4,Cc1cccc(OCC(=O)N(C)C2CCN(CC3CCOC3)CC2)c1 (stereo not drawn),-8.689%
5,CN(C)c1cc2c(nn1)CCN(C(=O)c1cc3c(s1)CCC3)C2,9.509%
6,Cc1ncsc1C(=O)N(C)Cc1ccncc1,-15.3%
7,CNS(=O)(=O)CC(=O)N(Cc1c(F)cccc1F)C1CCCC1,-5.167%
8,CCC(C)Oc1cc(C(=O)Nc2nc(C)ns2)ccn1 (stereo not drawn),-22%
9,COc1ccc2c(ccn2CCC(=O)Nc2ccc(C(N)=O)cc2)c1,111.4%
10,CC(C)c1cnc(CN2CCCC(c3cc(C(N)=O)[nH]n3)C2)o1 (stereo not drawn),94.99%
11,CN1C(=O)C(C)(C)COc2cc(NS(=O)(=O)Cc3ccccc3)ccc21,11.42%
12,NC(=O)CN(CC(=O)NCc1cccc(Cl)c1)C1CCCC1,3.155%
13,CCOc1ccc(CC(=O)N2CCN(c3nccn3CC)CC2)cc1.Cl,105.4%
14,Cc1ccc2c(c1)N(C(=O)C1CCCOC1)CCC2 (stereo not drawn),0.6184%
15,Cc1ccc(C(=O)NC(C)Cn2cccn2)c(=O)[nH]1 (stereo not drawn),-0.2392%
16,Cc1nc(CN2CC(=O)N(C)c3ccccc3C2=O)no1,7.895%
17,COCC(C)NS(=O)(=O)c1ccc(Br)cn1 (stereo not drawn),-13.48%
18,CC1(C(N)=O)CN(CC2CCC2)CCO1 (stereo not drawn),100.1%
19,CC(C(=O)N1CCCN(c2ccc(C#N)cc2)CC1)n1cccn1 (stereo not drawn),143.8%
20,CN(Cc1ccno1)c1nc(C2CCCC2)nc2c1cnn2C,93.91%
21,Cc1ccc(-c2c(-c3ccccc3)ncn2CCCN2CCOCC2)o1,-10.17%
22,CCS(=O)(=O)N1C[C@@H]2COC[C@@H](Cc3nc(C)no3)[C@@H]2C1,1.999%
23,Cc1nc(CN2CCN(CC3CCOC3)Cc3cccnc32)cs1.O=C(O)C(F)(F)F.O=C(O)C(F)(F)F.O=C(O)C(F)(F)F (stereo not drawn),-0.3757%

row,SMILES,Percent Effect
1,CCCS(=O)(=O)NCc1cccnc1Oc1ccc(C)c(F)c1F,-1.189%
2,COc1ccc(C2=CCN(C(=O)C3CC(=O)N(C4CC4)C3)CC2)cc1 (stereo not drawn),-2.251%
3,CN(Cc1ccc2nonc2c1)C(=O)CCc1cc2n(n1)CCCNC2,-9.744%
4,Cn1ncc2c(=O)[nH]c(CN3CCCC3Cc3ccccc3)nc21 (stereo not drawn),-2.22%
5,Cc1cc2nc(C(C)C)cc(NCCc3cccn3C)n2n1,113.2%
6,Cc1nn(C)c(C)c1C1CCCN1Cc1nc(-c2ccccn2)no1 (stereo not drawn),93.92%
7,CC(C)NC(=O)C1CCc2nnc(C(C)(C)C)n21 (stereo not drawn),100.1%
8,O=C(O)C(F)(F)F.O=C(c1ccco1)N1CCOC2(COCCN(c3ncccn3)C2)C1 (stereo not drawn),-16.99%
9,O=C(CCN1CCCC1c1ccccn1)N1CCc2ccccc2C1 (stereo not drawn),1%
10,Cc1c(-c2ccccc2)ncn1CCCNc1cccnc1,-10.09%
11,Cc1ccc(NC(=O)N2CCN(C(=O)CC3CCCC3)CC2)s1,-2.154%
12,Cn1cc(N2CCC(NC(=O)c3ccccc3Cl)C2=O)cn1 (stereo not drawn),-3.21%
13,Cc1nc(C)n(CC2CCCCN2CCS(C)(=O)=O)n1 (stereo not drawn),-3.909%
14,CNC(=O)N1CCC2(CC1)CNc1ccc(F)cc12.Cl,2.564%
15,N#Cc1ccc(S(=O)(=O)N2CC(CC(=O)O)c3ccccc32)cc1 (stereo not drawn),-12.53%
16,CCc1nnc2n1CCN(C(=O)CN(C)Cc1ccccc1)C2,-3.292%
17,Cc1nc2n(n1)CC(Nc1cc(C(F)(F)F)nc3ncnn13)CC2 (stereo not drawn),10.68%
18,O=S(=O)(CC1CC1)c1ncc(CN2CCSCC2)n1CC1CCCO1 (stereo not drawn),-0.6342%
19,CC(C(=O)N1CCN(CCOc2ccccc2)CC1)n1cncn1 (stereo not drawn),-7.881%
20,Cc1ocnc1C(=O)N1CCC2(CC1)c1nc[nH]c1CCN2CC(C)C,6.768%
21,CCc1nc(CN(C)Cc2nnc(-c3cccs3)o2)cs1,-11.05%
22,CN(C)CCN(C)C(=O)Cn1cccc2cc(-c3ccc(F)cc3)nc1-2,149.6%
23,CCCS(=O)(=O)NC(C)C(=O)NCc1ccc(N2CCCC2)nc1 (stereo not drawn),3.443%

row,SMILES,Percent Effect
1,c1cnc(N2CCCC(c3csc(Nc4cnccn4)n3)C2)nc1 (stereo not drawn),106%
2,O=C(NCC1CC1)c1cc(Br)cnc1N1CCCCC1,74.44%
3,Cc1nc(N2CCN(C(=O)C(C)(C)C)CC2)cc(-n2cnc(C)c2C)n1,-0.05678%
4,CS(=O)(=O)CCSCc1cccc2cccnc12,-12.23%
5,O=C(C[C@H]1[C@H]2CN(Cc3ccsc3)C[C@@H]12)N1CCCC1.O=C(O)C(F)(F)F,-30.77%
6,CSCCCNC(=O)C(c1cccc(F)c1)N(C)C (stereo not drawn),-14.22%
7,CCOc1ncccc1C(=O)Nc1c(C)cnn1CC1CC1,12.64%
8,CC(=O)N1CCc2cc(C(=O)O)c(-c3ccsc3)nc2CC1.O=C(O)C(F)(F)F,-2.009%
9,CCOCCCNC(=O)Cc1cccs1,73.09%
10,NC1CCc2c(ccc(=O)n2CC2CC2)C1 (stereo not drawn),-25.6%
11,COc1cccc(CC(=O)N2CCC(O)(C(F)(F)F)C2)c1 (stereo not drawn),-3.145%
12,O=C(c1ccc[nH]1)N1CCCC(c2cc(C(F)(F)F)[nH]n2)C1 (stereo not drawn),-9.471%
13,O=C(O)C(F)(F)F.O=C(c1ccco1)N1CCO[C@@H]2CN(c3ccccn3)CC[C@@H]2C1,6.986%
14,Cn1c(-c2ccccc2Cl)nc2cc(C(=O)NCCS(C)(=O)=O)cnc21,0.8241%
15,CNc1cnc(CC2COCCN(Cc3ccccc3)C2)cn1 (stereo not drawn),100%
16,C=C1c2ccccc2C(=O)N1CCC(=O)N1CCNC(=O)C1,-10.5%
17,Cc1nc(CN2CCCC(N(C)CCc3ccncc3)C2)no1 (stereo not drawn),-4.077%
18,Cc1ccc(CN2CCCC2(C(N)=O)c2cnccn2)c(C)c1 (stereo not drawn),148.6%
19,Cc1nc(C)c(C(=O)NCCNC(=O)Cc2cccc(F)c2)s1,-2.44%
20,O=C1CC(c2ccccc2F)c2c(n3ccsc3nc2=O)N1 (stereo not drawn),13.25%
21,Cc1nc(N(C)C)nc2c1COCC21CCN(C(=O)C2CC2)C1 (stereo not drawn),112%
22,Cc1ccc(C(O)CNCCn2cccn2)cc1C (stereo not drawn),-13.13%
23,CC1(C)CC(N2Cc3nc(N)ncc3C2=O)CC(C)(C)N1,-10.52%

row,SMILES,Percent Effect
1,C[C@@H]1C[C@@H]2CCN(C(=O)c3cnccn3)C[C@H]2O1,-10.48%
2,CC(C)NC(=O)CS(=O)(=O)c1cc2c(cc1Cl)OCCO2,-3.378%
3,CS(=O)(=O)N1CCc2sc(C(=O)NCCc3ccccn3)cc21,98.67%
4,CN(Cc1ccc(Br)s1)Cn1nc(-c2ccccc2)oc1=O,38.33%
5,CS(=O)(=O)NCc1noc2c1CN(C(=O)C1CC1)CC2,103.2%
6,Cc1nc2c(c(N[C@@H](CO)C(N)=O)n1)Cc1ccccc1OC2,104.3%
7,CC1(C(=O)NCc2cccnc2Oc2ccc(F)cc2F)CCCNC1 (stereo not drawn),-10.63%
8,Cc1ccc(Oc2cc(CN)ccn2)cc1C.Cl,95.86%
9,Cc1ncnc2c1CCN(C(=O)c1cccc(F)c1)CC2,-5.781%
10,CN(c1ccc(C(N)=O)nn1)C1CCC1,4.967%
11,Cc1cc(C)cc(C(=O)N2CCCC3(CCCC(=O)N3C)C2)c1 (stereo not drawn),101%
12,CCOCCCC(=O)Nc1ccc(OCc2noc(C3CC3)n2)cc1,20.67%
13,CC(NCC(=O)NCC(=O)Nc1ccc(F)cc1)c1cccs1 (stereo not drawn),91.77%
14,Cc1ncsc1C(=O)N1CC(C)Sc2ccccc21 (stereo not drawn),0.6302%
15,Cc1cnn(C2CCCN(C(=O)C3=NN(C)C(=O)CC3)C2)c1 (stereo not drawn),5.956%
16,Cc1nc2[nH]cnc(NCCN3CCOCC3)c-2n1,110.5%
17,COCCCNc1c(-c2ccc(Cl)cc2)c(=O)c1=O,75.4%
18,COCC(=O)N1CCC(C)(c2cc(O)[nH]n2)CC1,115.4%
19,NS(=O)(=O)CCCC(=O)N1CCC2(CC1)c1ccccc1CC2O (stereo not drawn),-16.64%
20,COc1ncc(CN2CCOC(Cc3cccc4ccccc34)C2)cn1 (stereo not drawn),-6.808%
21,N#Cc1ccc(NCc2cccc(COC3CCOCC3)c2)nc1,-4.004%

# From ChEMBL document CHEMBL3988442, “University of Dundee, Small-Polar-MMV Screening Library” (2021)
